Rows were chosen to be rich in hits. Some 2.7% of all compounds tested hit in one or more screens of this group.
LDHA inh – qHTS assay for inhibitors of human lactate dehydrogenase; L-lactate dehydrogenase A chain (Homo sapiens), P00338; purified LDHA, NADH/diaphorase-resazurin fluorescence; active compounds read low; AID 1347041, 2019; 480,000 tested, 0.15% active; activity change, % (values are at about 110 or 230 µM); in the data active = activity change below about -30%; inconclusive = mostly about -25% to -30%;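 note: plate controls were DMSO wells for no effect and wells without enzyme for full effect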
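LDH5 2 nM; NADH 0.06 mM, pyruvate 0.2 mM; 200 mM Tris pH 7.4, EDTA, Tween-20; 5 min RT. Detection: diaphorase 0.133 mg/mL + resazurin 37 µM, fluorescence ex540/em590 at 0 and 20 min; normalized to enzyme-free and DMSO wells.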
Nrf2 inh – Nrf2 qHTS screen for inhibitors; AID 504444, 2011; Potency, µM (doses to about 46 µM), inactives show at the top dose activity change, negative = inhibition, actives largely listed as inhibitors; A549 ARE-Fluc reporter, luciferase luminescence, 18-24 h; 360,000 tested, 2.1% active; note: potency is the fitted concentration of half-maximal effect; % is set by controls: 0 for no effect and ±100 for the full control effect; nearly all actives have a fitted effect of over 60% in size
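Nrf2 function is reported as luminescence of an ARE-controlled luciferase in A549 cells. Compounds were tested at several concentrations, and a CellTiter-Fluor read on the same wells flagged cytotoxicity.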
12-LOX inh – Primary qHTS assay for inhibitors of human arachidonate 12S-lipoxygenase (ALOX12): Round 2. Polyunsaturated fatty acid lipoxygenase ALOX12 (Homo sapiens), P18054. purified 12hLO, xylenol orange hydroperoxide absorbance. Potency, µM (doses to about 108 µM), inactives show top-dose activity change, negative = inhibition, most hits filed as inhibitors. 580,000 tested, 1.1% active; note: potency is the fitted concentration of half-maximal effect; % is set by controls: 0 for no effect and ±100 for the full control effect
Target sequence (P18054 whole entry, looked up): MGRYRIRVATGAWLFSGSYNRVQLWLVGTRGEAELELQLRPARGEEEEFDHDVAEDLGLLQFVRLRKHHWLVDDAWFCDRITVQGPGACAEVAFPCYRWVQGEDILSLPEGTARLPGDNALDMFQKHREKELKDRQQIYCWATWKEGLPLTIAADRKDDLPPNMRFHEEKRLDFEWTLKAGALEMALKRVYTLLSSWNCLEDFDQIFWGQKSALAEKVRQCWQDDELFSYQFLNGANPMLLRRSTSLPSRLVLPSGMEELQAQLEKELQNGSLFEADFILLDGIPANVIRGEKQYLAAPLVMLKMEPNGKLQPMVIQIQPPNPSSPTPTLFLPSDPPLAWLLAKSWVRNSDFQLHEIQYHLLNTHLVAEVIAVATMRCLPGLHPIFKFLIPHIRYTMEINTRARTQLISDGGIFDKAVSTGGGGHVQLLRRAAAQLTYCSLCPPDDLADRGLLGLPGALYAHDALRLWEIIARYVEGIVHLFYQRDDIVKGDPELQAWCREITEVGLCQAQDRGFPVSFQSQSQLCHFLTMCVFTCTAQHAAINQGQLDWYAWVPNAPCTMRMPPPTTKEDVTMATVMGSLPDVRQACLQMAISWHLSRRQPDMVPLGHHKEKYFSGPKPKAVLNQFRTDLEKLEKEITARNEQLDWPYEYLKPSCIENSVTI
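Purified human 12hLO (150 nM final) in 25 mM Hepes, 0.01% Triton X-100, pH 7.0 was preincubated 15 min at room temperature with compound. Then 40 uM arachidonic acid was added, 30 min. Hydroperoxide was read by Fe-XO absorbance ratio 573/405 nm.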
Nrf2 activator – qHTS of Nrf2 Activators; AREc32 ARE-luciferase reporter (MCF7-derived line), luminescence, 24 h; Potency, µM (series often up to 46.1 µM), without a hit: at the top dose activation, most hits filed as activators; 410,000 tested, 0.31% active; note: potency is the fitted concentration of half-maximal effect; % of control where 0% means no effect; nearly all actives have a fitted effect of over 65% in size
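AREc32_Fluc, 1000 cells/well, OPTI-MEM + 5% FBS, o/n 37 deg C 5% CO2; 23 nL cpd by pin tool, 24 hr; Steady-Glo 30 min RT, luminescence.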
A549 viability – Nrf2 qHTS screen for inhibitors: counterscreen for cytotoxicity; AID 504648, 2011; 390,000 tested, 0.16% active; A549 ARE-Fluc cells, CellTiter-Fluor viability, 18-24 h; Potency, µM (doses to about 46 µM), for inactives: top-dose activity change, negative = cytotoxicity, hits mostly inhibitors; note: potency is the fitted concentration of half-maximal effect; % is set by controls: 0 for no effect and ±100 for the full control effect
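Cytotoxicity counterscreen: CellTiter-Fluor fluorescence was measured in A549 ARE_Fluc cells after 18-24 h of compound exposure in a concentration series. The subsequent BugLite luminescent read reports ARE-luciferase activity.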
ERG Ets-DNA blk – qHTS for Small Molecule Inhibitors of the ERG Ets/DNA interaction | fluorescence polarization, His-ERG Ets domain / labelled DNA | Potency, µM (titrated, usually from 76.9 µM), without a hit: at the highest dose FP activity, negative = inhibition, hits mostly inhibitors | 370,000 tested, 0.028% active | AID 624246, 2012; active = well fitted inhibition curve with a large enough effect in the polarisation, with a control signal flat; inconclusive = small, poorly fitted or top-dose-only effect, or effect the other way, or a change in a side signal; inactive = no such curve, though single readings can be large or run the other way; the % refers to the polarisation;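 note: polarization taken with two DNA probes labelled with fluorescein and Texas red; potency is the fitted concentration of half-maximal effect; % of control where 0% means no effect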
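His-tagged ERG Ets domain (1 uM in the protein solution; 300mM KCl, 50mM Tris-HCl, 1mM EDTA, 1mM DTT, pH 7.5) received compound, then a probe mix of 5 nM fluorescein-DNA and 100nM Texas-615-DNA. Fluorescence polarization was read for both dyes.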
Active calls of the source: *; [ ] = another dose, or the depositor's remark. Unless noted, calls come from the whole dose curve; as a rule, active = well fitted curve in the direction sought with a large enough effect; inconclusive = small, poorly fitted or top-dose-only effect, or another doubt; inactive = no such curve, though single readings can be large; an effect the other way counts as inactive or inconclusive.

`COc1ccc(NC(=O)c2cc3ccc(O)cc3o/c2=N\O)cc1` gave LDHA inh 0, Nrf2 inh 2.1µM*, 12-LOX inh -1%, Nrf2 activator 3%[9.22 µM], A549 viability inconclusive and ERG Ets-DNA blk -7%.
For CCc1nc2ccccc2c(=O)n1NC(=O)c1c(O)c2ccccc2n(CC)c1=O the results were LDHA inh -40*, Nrf2 inh -83%, 12-LOX inh 0%, Nrf2 activator 0%, A549 viability inconclusive and ERG Ets-DNA blk -4%.
`O=C1NC(=O)C(=Cc2ccc(-c3ccc(F)cc3)o2)S1` gave 12-LOX inh -25%[57.4 µM].
Screening O=c1c2cc([N+](=O)[O-])ccc2sn1-c1ccccc1 returned LDHA inh -15, 12-LOX inh 0.25µM* and Nrf2 activator 8%.
`Cc1cc(C)cc(OCC(=O)N/N=C/c2ccco2)c1` gave LDHA inh -3, Nrf2 inh -6%, 12-LOX inh 0%, Nrf2 activator 2%, A549 viability 1% and ERG Ets-DNA blk -14%.
Fc1ccc(CCNC(=S)Nc2ccc(Nc3ccccc3)cc2)cc1 was read as LDHA inh -1 and 12-LOX inh inconclusive.
Cc1cccc(N2CCN(C(=O)CS(=O)(=O)Cc3nc(-c4ccccc4C)oc3C)CC2C)c1 (stereo not given) was read as LDHA inh 10, Nrf2 inh 23µM*, 12-LOX inh inconclusive, Nrf2 activator 0%, A549 viability -10% and ERG Ets-DNA blk -3%.
Cc1cc(OCc2nc3c(C)cccc3[nH]2)ccc1Cl was read as LDHA inh -16 and 12-LOX inh 29%.
For Cc1ccc(NC(=O)CSc2nc3ccccc3c3nc(CCc4c(C)n[nH]c4C)nn23)cc1F the results were LDHA inh -5, Nrf2 inh 13µM*, 12-LOX inh 0%, Nrf2 activator 0%, A549 viability inconclusive and ERG Ets-DNA blk -15%.
COc1ccc(OC)c(C(C)NC(=S)NC2CCCCC2)c1 (stereo not given) was read as LDHA inh -8, Nrf2 inh 18µM*, 12-LOX inh inconclusive, Nrf2 activator 0%, A549 viability 0% and ERG Ets-DNA blk -11%.
For Cc1ccc(NC(=O)c2ccc(CNS(=O)(=O)c3ccc4c(c3)C(C)(C)C(=O)N4C)cc2)cc1C the results were LDHA inh 1, Nrf2 inh 18µM*, 12-LOX inh -26%, Nrf2 activator 0%, A549 viability -29% and ERG Ets-DNA blk -14%.
CCOC(=O)CS(=O)(=O)c1nc(-c2ccc(F)cc2)cc(C(F)(F)F)n1 was read as LDHA inh -4, Nrf2 inh 16µM*, 12-LOX inh 72%, Nrf2 activator inconclusive, A549 viability inconclusive and ERG Ets-DNA blk 12%.
Screening Cc1ccc(C(=O)CSc2cc(C)[nH]c(=O)n2)cc1 returned LDHA inh 2, Nrf2 inh inconclusive, 12-LOX inh inconclusive, Nrf2 activator 0%, A549 viability -6% and ERG Ets-DNA blk 1%.
Screening COc1ccc(C(=O)Nc2nc3cc4c(cc3s2)OCCO4)c(OC)c1 returned LDHA inh 0, Nrf2 inh 21µM*, 12-LOX inh -2%, Nrf2 activator 4%, A549 viability -4% and ERG Ets-DNA blk -4%.

From PubChem
